Our source for the z-score values is PubChem BioAssay AID488969 (Vanderbilt High Throughput Screening Facility, 2010).

The structures appear in SMILES notation. Whole data set: some 110,000 compounds, median “z-score” near -0.1, cut for the highest 2% near 2. This excerpt belongs to a sample that is enriched for the highest values. Activity calls are given as the source filed them.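 Rule for the calls: active = z-score in the third read window above 3 or below -3; inactive = the rest.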

The target of the assay is Metabotropic glutamate receptor 8 (Rattus norvegicus) (UniProt P70579). As to the kind of experiment: rat mGluR8 modulators via GIRK flux, primary screen, cell-based, thallium flux, HTS (AID 488969). Conditions: HEK293 rat mGluR8, GIRK (G protein-gated inwardly rectifying potassium channel) thallium flux, FluoZin2; at 10 µM; stronger effect = higher value; submaximal glutamate (EC20) added with thallium.
Chain of Metabotropic glutamate receptor 8 (Rattus norvegicus) (P70579 whole entry, looked up): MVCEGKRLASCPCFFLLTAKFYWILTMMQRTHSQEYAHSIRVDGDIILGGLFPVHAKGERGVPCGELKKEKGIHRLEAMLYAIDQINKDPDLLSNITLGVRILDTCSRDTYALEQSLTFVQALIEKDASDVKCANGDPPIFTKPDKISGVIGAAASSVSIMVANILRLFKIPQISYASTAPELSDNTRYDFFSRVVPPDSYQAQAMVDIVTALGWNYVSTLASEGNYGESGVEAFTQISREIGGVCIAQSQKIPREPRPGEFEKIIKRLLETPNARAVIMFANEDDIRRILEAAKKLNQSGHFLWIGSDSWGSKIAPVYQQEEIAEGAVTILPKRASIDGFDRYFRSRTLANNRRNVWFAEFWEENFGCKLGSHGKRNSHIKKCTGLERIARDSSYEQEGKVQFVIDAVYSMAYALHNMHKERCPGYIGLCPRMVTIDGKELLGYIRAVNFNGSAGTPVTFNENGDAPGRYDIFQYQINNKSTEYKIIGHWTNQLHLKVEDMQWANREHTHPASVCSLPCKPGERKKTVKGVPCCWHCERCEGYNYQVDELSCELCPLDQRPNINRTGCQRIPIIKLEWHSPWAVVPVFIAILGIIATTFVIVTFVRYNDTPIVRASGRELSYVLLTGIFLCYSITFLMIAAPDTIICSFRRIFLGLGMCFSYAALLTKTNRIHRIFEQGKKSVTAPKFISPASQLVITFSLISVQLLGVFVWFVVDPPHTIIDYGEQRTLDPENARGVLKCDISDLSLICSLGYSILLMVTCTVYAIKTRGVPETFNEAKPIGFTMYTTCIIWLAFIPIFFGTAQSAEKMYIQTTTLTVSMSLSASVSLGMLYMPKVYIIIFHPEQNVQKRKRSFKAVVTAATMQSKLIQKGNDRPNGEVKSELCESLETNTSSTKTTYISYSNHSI
For `N/C(=N\c1nc2ccccc2o1)NC(=O)c1ccccc1`, the z-score was -0.339. With `Cc1ccc(CN2C(=O)CCSc3ccc(Cl)cc32)cc1` the figure was -0.054. Next, `Cc1cc2c(C)cc(=O)oc2c2c1NCCC2`: -0.295; `Cc1nn(-c2ccccc2)c(N2CCCC2)c1/C=N/NC(=S)Nc1ccccc1F`: 2.42. `CCOc1ccc(/C=C/C(=O)NCCc2ccc(OC)c(OC)c2)cc1`: the z-score was -0.114. With `O=C(c1ccco1)N1CCN(Cc2nc3ccccc3c(=O)n2-c2ccc(F)cc2)CC1`, the z-score was 0.209. With `CCC1(O)CC(C(=O)OC)=NN1C(=O)c1ccccc1` (centres undefined), the z-score was 0.602. `O=C(CSc1ccccc1)NCCSCc1ccccc1` gave a z-score of -0.635.

For `CC1CCCC(n2c(=S)[nH]c3ccccc3c2=O)C1C` (centres undefined), the z-score was 9.07 (active).

For `Cc1cc(C)cc(NS(=O)(=O)c2ccc3[nH]c(=O)[nH]c3c2)c1`, the z-score is 0.711.

Consider `COC(=O)c1sc2nc(-c3ccco3)ccc2c1N`, for which the z-score worked out at 2.53. On to `COc1ccccc1NC(=O)c1cc(S(=O)(=O)N2CCC3(CC2)OCCO3)ccc1F`, for which the z-score was -0.251.

As for `CC(=O)C1C(c2ccccc2)c2c(n[nH]c2C)CC1(C)O` (centres undefined), the z-score is 0.241. With `Cc1cccc(NC(=O)c2sc(NC(=O)COc3ccccc3)c(C#N)c2C)c1C` the figure was -0.152. Take `O=C(COC(=O)Cc1ccc(Cl)cc1Cl)NCCC1=CCCCC1`: the z-score is -1.17. With `O=C(NCc1ccccc1)c1ccc2c(=O)n(CCCN3CCCC3=O)c(=S)[nH]c2c1`, the z-score is 4.92 (active). With `O=C(NC(=S)N1CCOCC1)C12CC3CCC(CC(C3)C1)C2` the figure was 0.454; with `O=C(NCC(=O)N(Cc1cccs1)C(C(=O)NC1CCCCC1)c1ccco1)c1cccs1` (centres undefined), -0.518; with `S=C(Nc1ccccc1)Nc1nc2ccccc2n1CCOc1ccc(Br)cc1`, 1.24. With `CCCNC(=O)Cc1ccsc1` the figure was 0.11; with `Cc1ccc(NC(=O)/C(=C\c2ccccc2)NC(=O)/C=C/c2ccccc2)cc1`, -0.26.

Regarding `COc1cc(NC(=O)CN(C)S(=O)(=O)c2ccc3c(c2)CCC(=O)N3)cc(OC)c1`, the z-score is -0.176. Take `O=C(c1nc2ccccc2s1)N1CCSCC1`: the z-score is 0.0723. Next, `COc1cccc(-c2nnc(NC(=O)c3ccc(S(=O)(=O)N(CC(C)C)CC(C)C)cc3)o2)c1`: -0.14.

Regarding `C/C(=N\NC(=S)NCc1ccccc1)c1ccc(Cl)cc1`, the z-score was 0.101. `CCOC(=O)C1CCCN(C(=O)c2cc(=O)c3ccccc3o2)C1` (centres undefined) had a z-score of 2.91. In the case of `CN(C)S(=O)(=O)c1cccc(NC(=S)NN=C(Cc2ccccc2)Cc2ccccc2)c1`, the z-score was 0.673. With `c1ccc(COc2ccc(OCCCN3CCCCC3)cc2)cc1` the figure was 2.89; with `CCCn1nc(C(=O)NCCN2CCOCC2)c2ccccc2c1=O`, 0.608. Next, `O=C(CNc1ccccc1)N/N=C/c1ccc([N+](=O)[O-])o1`: -0.389; `Cc1ccc(NC(=O)CN2C(=O)C3CCCCN3C(=O)c3ccccc32)cc1` (centres undefined): 0.0289; `O=S(=O)(c1cccc(NC(=S)N2CCN(c3ccccc3)CC2)c1)C(F)F`: -0.245. With `Nc1c(C(O)(C(F)(F)F)C(F)(F)F)cc(C(O)(C(F)(F)F)C(F)(F)F)c2ccccc12` the figure was 0.066. Consider `COC(=O)/C=C1\C(=O)N(c2nc3ccc(OC)cc3s2)C(=S)N1c1ccc(F)cc1`, for which the z-score was found to be 0.0125. Next, `Cc1ccc(S(=O)(=O)CCc2nc3ccccc3s2)cc1C`: -0.169; `CC(C)NC(=S)N/N=C1\CCCCc2ccccc21`: -0.471; `COc1ccc(S(=O)(=O)N2CCOCC2)cc1NC(=O)c1ccccc1-c1ccc(C(F)(F)F)cc1`: -0.207.

As to `CN(C)C(=O)CN(c1ccc(F)c(Cl)c1)S(C)(=O)=O`, the z-score was 0.00105. Consider `O=C(C1CCC(=O)N1Cc1ccccc1Cl)N1CCN(c2cccc(Cl)c2)CC1` (centres undefined), for which the z-score was -0.174.

In the case of `O=C(COc1ccc(Br)cc1CO)Nc1ccccc1`, the z-score is -0.336.

Consider `CCOC(=O)C1CCCN(Cc2cccs2)C1` (centres undefined), for which the z-score was -0.137. Next, `Cc1ccnc(NC(=S)NC(=O)c2ccco2)c1`: 2; `CN(C)c1cccc(NC2=CC(=[N+]3CCOCC3)CC(C)(C)C2)c1`: 0.942; `O=C(N/N=C/c1ccc(OC(=O)c2ccccc2)cc1)c1ccc(CN2CCOCC2)cc1`: 0.54. Turning to `Cc1ccc(N(C(=O)CS(=O)CC(=O)Nc2ccc(F)cc2)C(C(=O)NC2CCCCC2)c2ccco2)cc1` (centres undefined), the z-score was -0.219. With `CCOC(=O)c1c(-c2ccc(C)o2)csc1NC(=S)NC(=O)c1cccs1` the figure was 3.05 (active).

In the case of `CCOC(=O)CSc1n[nH]c(NC(=O)c2ccccc2)n1`, the z-score came to 0.788. As to `C/C(N)=C(/C#N)C(=O)CSc1nc2ccccc2c(=O)n1-c1ccc(C)c(Cl)c1`, the z-score is -0.275. In the case of `O=C(N/N=C/c1c(Cl)cccc1Cl)c1cccc(F)c1`, the z-score was 3.05 (active). Next, `O=C(NCc1cccnc1)C1CCN(C(=O)c2ccc(Cl)cc2Cl)CC1`: -0.0203; `Cc1nc(NCCc2ccccc2F)c(C#N)c(C)c1[N+](=O)[O-]`: 0.24; `O=C(C1CCCN1S(=O)(=O)c1cccc2cccnc12)N1CCN(c2ccccc2)CC1` (centres undefined): -0.0642.

As for `COc1cc2c(cc1NC(=O)Nc1ccccc1)oc1ccccc12`, the z-score was -0.0976. Next, `Cc1cccc(-n2c(SCc3cc(=O)n4ccsc4n3)nc3ccccc3c2=O)c1`: -0.276; `CCCN(C(=O)CSc1cc(-c2ccccc2)c2ccc(OC)cc2n1)C1CCS(=O)(=O)C1` (centres undefined): -0.403. With `CCn1c(SCC(=O)N2CCC(C(N)=O)(N3CCCCC3)CC2)nc2ccccc2c1=O` the figure was -1.2; with `O=C(NNC(=O)c1ccccc1Br)c1ccc(Cl)cc1`, 0.075; with `Cc1cc(C)nc(-n2nc(C)c(Oc3ccccc3O)c2C)n1`, -0.176. Next, `CCC(CC)C(=O)Nc1ccc(Nc2ccccc2)cc1`: -0.165. In turn, `CC(C)(C)S(=O)(=O)c1ccc(S(=O)(=O)C(C)(C)C)s1` came in with a z-score of 2.32.

For `O=C(CCCn1c(=S)[nH]c2ccccc2c1=O)N1CCCCC1`, the z-score was 1.44. For `CCCNC(=S)N1CCC(c2nc3cc(C)c(C)cc3[nH]2)CC1`, the z-score is -0.228. Next, `CC(C)COC(=O)c1cc(=O)[nH]c2ccccc12`: 1.23; `O=C(Cn1nnc(-c2ccccc2-n2cnnn2)n1)N1CCCCC1`: 0.026; `COc1ccc(/C=C/C(=O)NC(=S)NN2CCCCC2c2cccnc2)cc1` (centres undefined): 0.454. With `CCOC(=O)C1=C(CC)Nc2ccccc2N=C1NC(=O)Nc1ccc(Cl)c(Cl)c1` the figure was 5.4 (active).

In the case of `Cc1ccc(NC(=O)COC(=O)CNC(=O)c2ccc(Br)cc2)c(C)c1`, the z-score amounted to -0.336. Next, `CC(C)n1c(O)c(N=NC(=O)c2ccccc2NS(=O)(=O)c2cccs2)c2ccccc21`: -0.411; `Cc1nc2c(C)cccc2cc1C(=O)N/N=C/c1cccc([N+](=O)[O-])c1`: -0.361.
